{"source": "PubChem BioAssay AID588413", "about": "(Sanford-Burnham Center for Chemical Genomics, 2011)", "note": "Where “and” joins values, the source holds several entries; their conditions need not be identical. Equal entries are not always repeated. Hit rate of the full screen: of about 340,000 compounds, about 2,500 (0.74%) were called active. What follows is part of a selection rich in actives, with near analogues and random picks from the rest. A number with no mark means an inactive call.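 How the source made its calls: active means inhibition above about 55% (limit read from the data); inactive means the rest.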"}
{"test": "blockers of Gli reporter signaling – luciferase luminescence, Sufu-KO-LIGHT cells, uHTS, primary screen (AID 588413);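 further: 0% = DMSO-treated cells and 100% = wells with medium but no cells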", "conditions": "Sufu-KO-LIGHT fibroblasts, at 5 µM, stronger effect = higher value"}
{"compound": "Cc1ccc2cc(/C=N/Nc3ccc(C(=O)O)cc3)c(Cl)nc2c1", "inhibition": "-101%"}
{"compound": "O=S(=O)(Nc1ccc2nc(N3CCOCC3)sc2c1)c1ccccc1", "inhibition": "-64.9%"}
{"compound": "O=c1c2ccccc2nc2n1C(CSCc1ccccc1)CS2", "note": "(stereo unspecified)", "inhibition": "41.5%"}
{"compound": "CC(C)c1ccc2c(c1)c(SC(C)(C)C)c(CC(C)(C)C(=O)O)n2Cc1ccc(Cl)cc1", "inhibition": "-0.1%"}
{"compound": "COc1ccc(OC)c(Cc2cnc3nc(N)nc(N)c3c2C)c1", "inhibition": "63.1% (active)"}
{"compound": "COc1ccc(OC)c(/C=N/NC(=O)c2ccc[n+](CC(=O)c3ccccc3)c2)c1", "inhibition": "91.4% (active)"}
{"compound": "Cc1ccc(C(=O)C[n+]2cc(-c3ccccc3)n3c2CCCCC3)cc1", "inhibition": "67.1% (active) and 72.5% (active)"}
{"compound": "Cc1ccc(NC(=O)[C@H](Cc2ccccc2)NC(=O)C2CCNCC2)cc1", "inhibition": "2.89%"}
{"compound": "CCc1ccc[n+](-c2nc([O-])sc2C=O)c1", "inhibition": "6.64%"}
{"compound": "CCc1ccc(CNC(=O)C2CCCN(c3nc4ccccc4o3)C2)cc1", "note": "(stereo unspecified)", "inhibition": "5.09%"}
{"compound": "CC(=O)N1c2ccc(S(=O)(=O)N3CCCC(C(=O)Nc4cccc(Cl)c4)C3)cc2CC1C", "note": "(stereo unspecified)", "inhibition": "-0.91%"}
{"compound": "CN(C)c1ccc(CNC2C3CC4CC(C3)CC2C4)cc1", "note": "(stereo unspecified)", "inhibition": "1.25%"}
{"compound": "Cc1c(C(=O)NCC(c2ccco2)N2CCCC2)oc2ccc(Cl)cc12", "note": "(stereo unspecified)", "inhibition": "16.9%"}
{"compound": "CC(=O)OCC(COC(C)=O)OC(C)=O", "inhibition": "-14.9%"}
{"compound": "C/C(=N\\NC(=O)c1ccccc1F)c1ccccn1", "inhibition": "58.4% (active)"}
{"compound": "O=C(CC(O)(C(F)(F)F)C(F)(F)F)Nc1ccc(Cl)c(Cl)c1", "inhibition": "78.9% (active)"}
{"compound": "CC(=O)c1ccc(NC(=O)C(C)OC(=O)c2ccc(NS(=O)(=O)c3ccc4[nH]c(=O)[nH]c4c3)cc2)cc1", "note": "(stereo unspecified)", "inhibition": "7.04%"}
{"compound": "COc1ccccc1N1CCN(C(=O)c2c(-c3c(Cl)cccc3Cl)noc2C)CC1", "inhibition": "-1.94%"}
{"compound": "Cn1cc(S(=O)(=O)Nc2ccc(Cl)cc2Cl)c(=O)n(C)c1=O", "inhibition": "1.79%"}
{"compound": "Cc1cccc2nc(CSc3nc4[nH]ncc4c(=O)n3-c3cccc(Cl)c3)cc(=O)n12", "inhibition": "67.7% (active)"}
{"compound": "N#Cc1c(-c2ccccc2)nc(SCc2cccc(C(F)(F)F)c2)[nH]c1=O", "inhibition": "2.78%"}
{"compound": "O=C(Cn1cnc2c(nnn2-c2ccccc2)c1=O)N1CCC(Cc2ccccc2)CC1", "inhibition": "-4.74%"}
{"compound": "CCOc1ccc(/C=N/NC(=O)CSc2ccccn2)cc1O", "inhibition": "4.66%"}
{"compound": "CCC1([N+](=O)[O-])COC(c2ccc(C(C)C)cc2)OC1", "note": "(stereo unspecified)", "inhibition": "-31.9%"}
{"compound": "CCS(=O)(=O)N1CCCC(C(=O)NCCCN(C)Cc2ccccc2)C1", "note": "(stereo unspecified)", "inhibition": "9.61%"}
{"compound": "CNC(=O)c1ccsc1NC(=O)c1ccc(S(=O)(=O)N2CCc3ccccc32)cc1", "inhibition": "5.3%"}
{"compound": "NC(=O)C1CCN(C(=O)c2cc(S(=O)(=O)N3CCN(c4ccccc4)CC3)ccc2Cl)CC1", "inhibition": "3.01%"}
{"compound": "COc1ccc(CCC(=O)c2ccc(OC)cc2)cc1", "inhibition": "1.15%"}
{"compound": "CCN1/C(=C/C(=S)Nc2ccccc2)Sc2ccccc21", "inhibition": "67.6% (active)"}
{"compound": "COc1ccc(CCNc2ncnc3c2nnn3Cc2ccccc2)cc1", "inhibition": "4.12%"}
{"compound": "COCOc1cc(O)c(C(=O)/C=C/c2ccc(OCOC)c(OCOC)c2)c(OCOC)c1", "inhibition": "3.02%"}
{"compound": "COc1ccc(Cl)cc1S(=O)(=O)N1CCN(CC(=O)C(C)(C)C)CC1", "inhibition": "-2.82%"}
{"compound": "CCOC(=O)C1=C(C)c2ccccc2OC1(C)C(=O)OCC", "note": "(stereo unspecified)", "inhibition": "-1.26%"}
{"compound": "Cc1ccc(C(=O)NC(=S)NCCN2CCOCC2)cc1", "inhibition": "-9.17%"}
{"compound": "c1ccc(-n2nnnc2NC2CCCCCC2)cc1", "inhibition": "8.53%"}
{"compound": "COc1cc(C2C3C(=O)N(c4ccccc4)C(=O)C3ON2c2ccccc2)ccc1O", "note": "(stereo unspecified)", "inhibition": "1.38%"}
{"compound": "CC(=O)c1ccc(Oc2cc(C)nc(-n3nc(C)cc3C)n2)cc1", "inhibition": "30.8%"}
{"compound": "COc1ccc(-n2c(Cc3cccn3C)nnc2SCC(=O)Nc2cc(C)cc(C)c2)cc1", "inhibition": "0.63%"}
{"compound": "OC(c1ccc(Cl)cc1)C(CN1CCOCC1)c1ccccc1", "note": "(stereo unspecified)", "inhibition": "-27.6%"}
{"compound": "O=C(CN1C(=O)c2ccccc2S1(=O)=O)N1CCc2ccccc21", "inhibition": "64.8% (active)"}
{"compound": "Cc1sc2nc(SCCO)n(-c3ccccc3)c(=O)c2c1C", "inhibition": "3.29%"}
{"compound": "CC(C)(C)c1cc(C(=O)NN)n(Cc2ccc(Cl)cc2Cl)n1", "inhibition": "-3.86%"}
{"compound": "O=C(C[C@H]1C/C=C\\C[C@@H](NC(=O)OCC2c3ccccc3-c3ccccc32)C(=O)O[C@@H](c2ccccc2)CNC1=O)N[C@H](CO)Cc1ccccc1", "inhibition": "60.2% (active)"}
{"compound": "CC1(C)CC(=O)NC=C(c2ccccc2)C1", "inhibition": "1.28%"}
{"compound": "COc1c(O)ccc2c1CN1CCc3cc4c(cc3C1C2)OCO4", "note": "(stereo unspecified)", "inhibition": "-25.1%"}
{"compound": "C=CCOC(=O)C1=C[C@@H](c2ccc3c(c2)OCO3)C[C@@H](OCCCCO)O1", "inhibition": "98.8% (active)"}
{"compound": "CCn1nc(C(=O)Nc2ccc(N3CCOCC3)cc2)c2ccccc2c1=O", "inhibition": "6.24%"}
{"compound": "COc1ccc(OC)c(Cc2nnc(CCC(=O)NC3CCCC3)o2)c1", "inhibition": "-18.7%"}
{"compound": "C=CCO/N=C/C1=C(O)C(C(=O)OC)C(C)(C)CC1=O", "note": "(stereo unspecified)", "inhibition": "-5.83%"}
{"compound": "O=C(O)CCCCCCCCc1cn(CN2C(=O)c3ccccc3C2=O)nn1", "inhibition": "-12.6%"}
{"compound": "CC1CN(C(=O)c2ccccc2NS(=O)(=O)c2cccc([N+](=O)[O-])c2)CC(C)O1", "note": "(stereo unspecified)", "inhibition": "-7.72%"}
{"compound": "O=C(CNS(=O)(=O)c1ccc(Br)s1)N1CCN(C(=O)c2ccco2)CC1", "inhibition": "-4.48%"}
{"compound": "COc1ccc(/C=N/N=C2/C(=O)Nc3ccccc32)cc1O", "inhibition": "58.7% (active)"}
{"compound": "N#CCC(=O)NC(=O)NCC1CC1", "inhibition": "-8.84%"}
{"compound": "O=C(NN=Cc1ccc([N+](=O)[O-])cc1)C1CC1", "inhibition": "-2.46%"}
{"compound": "CC1CCCN(CC(O)COCc2ccccc2)C1", "note": "(stereo unspecified)", "inhibition": "12.2%"}
